Structures are written as SMILES. Records with an inconclusive call do not appear. Calls of active or inactive are those of the source. Unless noted, calls follow the shape of the dose curve; as a rule, active = well fitted inhibition curve with a large enough effect; inconclusive = small, poorly fitted or top-dose-only effect; inactive = flat fitted curve, though single readings scatter. Peptide text beside a SMILES is read from it.

The values that follow come from PubChem BioAssay (NCATS).

Assay [1] is described as follows: qHTS drug screen for cell cycle checkpoint inhibitors in PARPi-resistant BRCA-mutant ovarian cancer cell lines. (AID 1963452; calls by dose curve; also: potency is read from the fitted curve at half-maximal effect). As to conditions: PEO1/OlaR viability, CellTiter-Glo luminescence, 96 h; for Z-AUC: stronger effect = lower value. A digest of the protocol: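 PEO1, PEO4 and PEO1/OlaR ovarian cancer cells, 600 per well, exposed 96 h at 37C to a dilution series. Viability read by CellTiter-Glo luminescence, normalized to DMSO and empty wells; activity summarized as Z-AUC.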

The nature of assay [2]: qHTS for identification of novel therapeutic agents for treatment of microphthalmiaassociated transcription factor (MiT) renal cell carcinoma (RCC) (AID 1963991; calls by dose curve; also: potency is read from the fitted curve at half-maximal effect). Particulars: CellTiter-Glo, 48 h; for Potency: active = Z-AUC below -0.8 in all three lines; for z-score: stronger effect = lower value. The gist of the method:
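Three TFE3-fusion RCC lines (UOK109, UOK124, UOK145), 500 cells/well in complete medium, were treated with MIPE 4.0 compounds for 48 hours at 37 C. Viability was by CellTiter-Glo luminescence, normalized to DMSO (100%) and empty wells (0%); curves fitted over 11 concentrations.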
A general note: Quantitative high-throughput screening tests each substance at several concentrations.

A short description of assay [3]: qHTS profiling for inhibitors of Plasmodium falciparum proliferation (AID 504749).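 Also: 0% = DMSO vehicle and full inhibition = artemisinin control; nearly all actives have a fitted effect of over 60% in size.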 Particulars: P. falciparum in erythrocytes, SYBR Green DNA, 72 h. The gist of the method: (§1)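 SYBR Green fluorescence (ex 485 nm, em 535 nm) reports parasite DNA after 72 h compound exposure of infected red cells at 0.3% parasitemia, 2.5% hematocrit; signal normalized to 0.29 uM artemisinin and vehicle wells.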

The subject of another assay is 3D7. The description is as above. Particulars: P. falciparum in erythrocytes, SYBR Green DNA, 72 h; series mostly up to 28.7 µM. A digest of the protocol: as §1
The next assay concerns 7G8. The assay is described as above. As to conditions: P. falciparum in erythrocytes, SYBR Green DNA, 72 h; series mostly up to 28.7 µM. The gist of the method:
as §1

A further assay deals with AA1029. Described as above. Particulars: P. falciparum in erythrocytes, SYBR Green DNA, 72 h; series mostly up to 28.7 µM. A digest of the protocol:
as §1

In another assay the test system is AS120. Described as above. Particulars: P. falciparum in erythrocytes, SYBR Green DNA, 72 h; series mostly up to 28.7 µM. The gist of the method:
as §1

Another assay concerns ATS189. The description is as above. Particulars: P. falciparum in erythrocytes, SYBR Green DNA, 72 h; series mostly up to 28.7 µM. The gist of the method:
as §1

The next assay concerns ATS95. The description is as above. Particulars: P. falciparum in erythrocytes, SYBR Green DNA, 72 h; series mostly up to 28.7 µM. The gist of the method:
as §1

A further assay has as its system C2A. The assay is described as above. As to conditions: P. falciparum in erythrocytes, SYBR Green DNA, 72 h; series mostly up to 28.7 µM. The gist of the method: as §1
The next assay relates to CP185. The description is as above. Particulars: P. falciparum in erythrocytes, SYBR Green DNA, 72 h; series mostly up to 28.7 µM. The gist of the method: as §1
In a further assay the test system is CP191. The description is as above. As to conditions: P. falciparum in erythrocytes, SYBR Green DNA, 72 h; series mostly up to 28.7 µM. The gist of the method: as §1
The next assay concerns CP192. Described as above. Particulars: P. falciparum in erythrocytes, SYBR Green DNA, 72 h; series mostly up to 28.7 µM. The gist of the method:
as §1

The next assay deals with CP194. The description is as above. Particulars: P. falciparum in erythrocytes, SYBR Green DNA, 72 h; series mostly up to 28.7 µM. A digest of the protocol:
as §1

Another assay deals with CP201. The assay is described as above. Particulars: P. falciparum in erythrocytes, SYBR Green DNA, 72 h; series mostly up to 28.7 µM. A digest of the protocol:
as §1

[4] abbreviates: measured here: PEO1 parental Z-AUC.
Where [5] appears, read: TFE3-RCC UOK109 viability, measured here: UOK109 Z-AUC.
Setting [6] is: TFE3-RCC viability, measured here: UOK124 Z-AUC.
The mark [7] stands for this setting: TFE3-RCC viability, measured here: UOK145 Z-AUC.
[8] abbreviates: at 28.7 µM (top of the series), parasite line A.
Where [9] appears, read: at 28.7 µM (top of the series), parasite line B.

As for `CCN(CC)CCOc1ccc(Nc2ncc3cc(-c4c(Cl)cccc4Cl)c(=O)n(C)c3n2)cc1`, the Potency in assay [1] was 155 nM (active); in [2] (TFE3-RCC UOK109 viability) it was 11.8 nM (active). Besides, the Z-AUC in assay [1] (setting [4]) is -1.55; in [1] (measured here: PEO4 Z-AUC), -1.25. Besides, the z-score in assay [2] (setting [5]) was -2.53; in [2] (setting [6]), -3.17; in [2] (setting [7]), -2.04.
On to `C[Se]CCC(N)C(=O)O` (centres undefined), for which the Z-AUC in [1] was 0.282 (inactive); in assay [1] (setting [4]), 1.03; in [1] (measured here: PEO4 Z-AUC), 1.31. Also, the z-score was 1.47 in assay [2] (setting [5]), 0.35 in [2] (setting [6]) and 0.0936 in assay [2] (setting [7]). In addition, the activity, negative = inhibition in assay [3] (setting [8]) was 6.19% (inactive); in assay [3] (setting [9]) it was -13.4% (inactive). In addition, the Potency result in the assay with 3D7, with 7G8, in the assay on AA1029, in the assay on AS120, in the assay on ATS189 and in the assay with ATS95 was “inactive” each time. Besides, the Potency result with C2A, in the assay with CP185, with CP191, with CP192, with CP194 and with CP201 was “inactive” each time.
In the case of `COC(=O)[C@H](Cc1ccccc1)NC(=O)[C@@H](N)CC(=O)O` (H-Asp-Phe-OMe), the Z-AUC in assay [1] was 0.187 (inactive); in assay [1] (setting [4]), 0.0667; in [1] (measured here: PEO4 Z-AUC), 0.437. For the same compound, the z-score stood at 0.591 in assay [2] (setting [5]), 0.672 in assay [2] (setting [6]) and 0.618 in [2] (setting [7]). Also, the activity, negative = inhibition in [3] (setting [8]) was 5.55% (inactive); in [3] (setting [9]), 9.71% (inactive). Further, the Potency entry in the assay on 3D7, with 7G8, with AA1029, in the assay on AS120, in the assay on ATS189 and with ATS95 was “inactive” each time. The Potency result in the assay on C2A, in the assay with CP185, in the assay with CP191, in the assay on CP192, in the assay with CP194 and in the assay on CP201 was “inactive” each time.
`CCOc1cc(CC(=O)N[C@@H](CC(C)C)c2ccccc2N2CCCCC2)ccc1C(=O)O`: the values for the Z-AUC in [1], in assay [1] (setting [4]) and in [1] (measured here: PEO4 Z-AUC) were 0.686 (inactive), 0.341 and 0.628, respectively. Also, the z-score is 0.724 in assay [2] (setting [5]), 0.688 in assay [2] (setting [6]) and 0.737 in assay [2] (setting [7]). Also, the activity, negative = inhibition in assay [3] (at 12.8 µM (top of the series), parasite line A) is 4.74% (inactive); in assay [3] (at 12.8 µM (top of the series), parasite line B), 10.7% (inactive). Further, the Potency result in the assay on 3D7, in the assay on 7G8, in the assay with AA1029, in the assay with AS120, in the assay on ATS189 and with ATS95 was “inactive” in each case. The Potency result in the assay on C2A, in the assay on CP185, with CP191, in the assay with CP192, in the assay with CP194 and in the assay on CP201 was “inactive” throughout.
`O=c1c(O)c(-c2ccc(O)cc2O)oc2cc(O)cc(O)c12`: the figures for the Z-AUC in assay [1], in [1] (setting [4]) and in assay [1] (measured here: PEO4 Z-AUC) were 1.32 (inactive), 1.13 and 1.21, respectively. Moreover, the z-score in assay [2] (setting [5]) was 0.0602; in assay [2] (setting [6]), 0.591; in assay [2] (setting [7]) it was -0.0945.
For the compound `CCCOc1ccc2nc(NC(=O)OC)[nH]c2c1`, the Z-AUC in assay [1] was -0.576 (inactive); in assay [1] (setting [4]), -0.504; in assay [1] (measured here: PEO4 Z-AUC) it was -0.563. In addition, the Potency in assay [2] (TFE3-RCC UOK109 viability) was 7.43 nM (active). The figures for the z-score in assay [2] (setting [5]), in assay [2] (setting [6]) and in assay [2] (setting [7]) were -2.25, -3.82 and -2.16, respectively. Further, the activity, negative = inhibition in assay [3] (setting [8]) is -0.812% (inactive); in assay [3] (setting [9]), 13.5% (inactive). Also, the Potency entry in the assay on 3D7, in the assay with 7G8, in the assay on AA1029, with AS120, in the assay with ATS189 and in the assay on ATS95 was “inactive” each time. Besides, the Potency result in the assay with C2A, in the assay with CP185, in the assay on CP191, in the assay with CP192, with CP194 and in the assay on CP201 was “inactive” throughout.
